Changes are numbered by the printed parent chain.

Our source for the binding signal values is article PMC11006913.

Holding throughout (test): PBM; 200 nM protein, PBS
What all share (details): dsDNA, one strand shown

For assay [1], the target named is ALX4 (Homo sapiens, UniProt Q9H161 200-286).
Assay [2] addresses ALX4 (Homo sapiens, UniProt Q9H161 200-286, Q225E).
The target of a further assay is HOXA4 (Homo sapiens, UniProt Q00056 201-287, R217L).
The target of assay [3] is ALX3 (Homo sapiens, UniProt O95076 139-225, N203S).
Assay [4] has as its target MSX2 (Homo sapiens, UniProt P35548 130-214, R199I).
The target of assay [5] is MSX2 (Homo sapiens, UniProt P35548 130-214).
In assay [6] the target is MSX2 (Homo sapiens, UniProt P35548 130-214, F161Y).
In assay [7] the target is ALX1 (Homo sapiens, UniProt Q15699 118-204, L144V).
In a further assay the target is PITX2 (Homo sapiens, UniProt Q99697 72-157).
In assay [8] the target is ALX1 (Homo sapiens, UniProt Q15699 118-204, L144R).
Assay [9] deals with ALX1 (Homo sapiens, UniProt Q15699 118-204).
The target of assay [10] is PROP1 (Homo sapiens, UniProt O75360 56-141).
Assay [11] addresses PROP1 (Homo sapiens, UniProt O75360 56-141, R99H).
For assay [12], the target named is PROP1 (Homo sapiens, UniProt O75360 56-141, F88S).
The target in assay [13] is VAX1 (Homo sapiens, UniProt Q5SQQ9 86-172).
Assay [14] has as its target VAX1 (Homo sapiens, UniProt Q5SQQ9 86-172, T142I).
Assay [15] addresses VAX1 (Homo sapiens, UniProt Q5SQQ9 86-172, K157R).
For assay [16], the target named is T1, PAX4 (Homo sapiens, UniProt O43316 9-242, R200K).
T1 sequence: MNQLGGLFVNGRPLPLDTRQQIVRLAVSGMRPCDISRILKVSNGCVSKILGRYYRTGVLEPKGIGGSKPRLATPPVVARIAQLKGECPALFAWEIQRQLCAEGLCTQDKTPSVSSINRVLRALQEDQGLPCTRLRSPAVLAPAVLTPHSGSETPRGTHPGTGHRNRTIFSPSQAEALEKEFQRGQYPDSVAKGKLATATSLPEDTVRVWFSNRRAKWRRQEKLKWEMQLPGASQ

In assay [17] the target is T2, PAX4 (Homo sapiens, UniProt O43316 9-242).
T2 sequence: T1 sequence with K192R

For assay [18], the target named is ALX3 (Homo sapiens, UniProt O95076 139-225, N203Q).
Assay [19] concerns the target T3, PAX4 (Homo sapiens, UniProt O43316 9-242, R200Q).
T3 sequence: T1 sequence with K192Q

The target of assay [20] is T4, PAX4 (Homo sapiens, UniProt O43316 9-242, F177V).
T4 sequence: T1 sequence with F169V, K192R

Assay [21] addresses ALX3 (Homo sapiens, UniProt O95076 139-225).
Assay [22] deals with T5, PAX4 (Homo sapiens, UniProt O43316 9-242, F177Y).
T5 sequence: T1 sequence with F169Y, K192R

For assay [23], the target named is ALX3 (Homo sapiens, UniProt O95076 139-225, L168Q).
The target of assay [24] is ALX3 (Homo sapiens, UniProt O95076 139-225, L168V).
The target in assay [25] is T6, PAX4 (Homo sapiens, UniProt O43316 9-242, R227W).
T6 sequence: T1 sequence with K192R, R219W

Assay [26] has as its target HOXA2 (Homo sapiens, UniProt O43364 129-215, R185T).
The target of assay [27] is HOXA2 (Homo sapiens, UniProt O43364 129-215, R185K).
Assay [28] concerns the target HOXA2 (Homo sapiens, UniProt O43364 129-215, Y150S).
The target in assay [29] is HOXA2 (Homo sapiens, UniProt O43364 129-215).
Assay [30] deals with T7, NKX2-6 (Homo sapiens, UniProt A6NCS4 118-204).
T7 sequence: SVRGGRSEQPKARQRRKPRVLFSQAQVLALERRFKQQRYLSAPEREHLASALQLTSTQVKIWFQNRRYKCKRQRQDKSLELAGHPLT

Assay [31] has as its target T8, NKX2-6 (Homo sapiens, UniProt A6NCS4 118-204, F151L).
T8 sequence: T7 sequence with F34L

MSX2 (Homo sapiens, UniProt P35548 130-214, R199I), sequence (P35548 130-214 R199I): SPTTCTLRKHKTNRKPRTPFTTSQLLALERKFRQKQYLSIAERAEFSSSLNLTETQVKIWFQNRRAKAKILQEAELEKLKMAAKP
MSX2 (Homo sapiens, UniProt P35548 130-214), sequence (P35548 130-214): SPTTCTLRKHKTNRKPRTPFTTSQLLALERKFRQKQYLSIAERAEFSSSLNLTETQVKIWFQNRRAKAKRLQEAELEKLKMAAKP
ALX4 (Homo sapiens, UniProt Q9H161 200-286), sequence (Q9H161 200-286): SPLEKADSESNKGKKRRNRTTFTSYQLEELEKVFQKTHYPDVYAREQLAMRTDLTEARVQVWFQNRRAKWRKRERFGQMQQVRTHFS
MSX2 (Homo sapiens, UniProt P35548 130-214, F161Y), sequence (P35548 130-214 F161Y): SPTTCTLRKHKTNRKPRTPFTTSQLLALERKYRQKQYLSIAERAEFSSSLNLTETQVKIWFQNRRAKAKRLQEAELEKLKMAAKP
ALX4 (Homo sapiens, UniProt Q9H161 200-286, Q225E), sequence (Q9H161 200-286 Q225E): as the sequence (Q9H161 200-286) above, with Q26E counted along it
ALX3 (Homo sapiens, UniProt O95076 139-225, N203S), sequence (O95076 139-225 N203S): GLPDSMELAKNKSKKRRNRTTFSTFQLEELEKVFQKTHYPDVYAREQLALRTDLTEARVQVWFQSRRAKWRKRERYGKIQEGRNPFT
HOXA2 (Homo sapiens, UniProt O43364 129-215, R185T), sequence (O43364 129-215 R185T): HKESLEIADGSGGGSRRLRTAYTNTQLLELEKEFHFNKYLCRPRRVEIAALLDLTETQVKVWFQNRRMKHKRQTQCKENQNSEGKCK
ALX3 (Homo sapiens, UniProt O95076 139-225, N203Q), sequence (O95076 139-225 N203Q): as the sequence (O95076 139-225 N203S) above, with S65Q counted along it
ALX3 (Homo sapiens, UniProt O95076 139-225, L168Q), sequence (O95076 139-225 L168Q): as the sequence (O95076 139-225 N203S) above, with L30Q, S65N counted along it
ALX1 (Homo sapiens, UniProt Q15699 118-204, L144R), sequence (Q15699 118-204 L144R): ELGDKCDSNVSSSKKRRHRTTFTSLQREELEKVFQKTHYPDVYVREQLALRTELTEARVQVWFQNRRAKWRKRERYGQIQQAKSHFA
HOXA2 (Homo sapiens, UniProt O43364 129-215, Y150S), sequence (O43364 129-215 Y150S): as the sequence (O43364 129-215 R185T) above, with Y22S, T57R counted along it
ALX1 (Homo sapiens, UniProt Q15699 118-204, L144V), sequence (Q15699 118-204 L144V): as the sequence (Q15699 118-204 L144R) above, with R27V counted along it
HOXA2 (Homo sapiens, UniProt O43364 129-215), sequence (O43364 129-215): as the sequence (O43364 129-215 R185T) above, with T57R counted along it
HOXA2 (Homo sapiens, UniProt O43364 129-215, R185K), sequence (O43364 129-215 R185K): as the sequence (O43364 129-215 R185T) above, with T57K counted along it
ALX3 (Homo sapiens, UniProt O95076 139-225, L168V), sequence (O95076 139-225 L168V): as the sequence (O95076 139-225 N203S) above, with L30V, S65N counted along it
PROP1 (Homo sapiens, UniProt O75360 56-141, R99H), sequence (O75360 56-141 R99H): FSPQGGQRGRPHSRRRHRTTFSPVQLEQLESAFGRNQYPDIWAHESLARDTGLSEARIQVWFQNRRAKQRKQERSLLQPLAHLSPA
ALX3 (Homo sapiens, UniProt O95076 139-225), sequence (O95076 139-225): as the sequence (O95076 139-225 N203S) above, with S65N counted along it
PROP1 (Homo sapiens, UniProt O75360 56-141), sequence (O75360 56-141): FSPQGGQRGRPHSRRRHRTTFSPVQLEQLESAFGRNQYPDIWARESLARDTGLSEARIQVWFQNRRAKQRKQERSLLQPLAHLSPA
VAX1 (Homo sapiens, UniProt Q5SQQ9 86-172, T142I), sequence (Q5SQQ9 86-172 T142I): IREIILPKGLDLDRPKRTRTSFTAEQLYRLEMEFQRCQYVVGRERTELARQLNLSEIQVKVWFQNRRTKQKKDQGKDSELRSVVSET
PROP1 (Homo sapiens, UniProt O75360 56-141, F88S), sequence (O75360 56-141 F88S): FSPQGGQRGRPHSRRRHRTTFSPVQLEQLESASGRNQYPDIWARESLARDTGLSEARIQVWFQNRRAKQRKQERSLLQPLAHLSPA
ALX1 (Homo sapiens, UniProt Q15699 118-204), sequence (Q15699 118-204): as the sequence (Q15699 118-204 L144R) above, with R27L counted along it
VAX1 (Homo sapiens, UniProt Q5SQQ9 86-172, K157R), sequence (Q5SQQ9 86-172 K157R): as the sequence (Q5SQQ9 86-172 T142I) above, with I57T, K72R counted along it
HOXA4, sequence (Q00056 201-287 R217L): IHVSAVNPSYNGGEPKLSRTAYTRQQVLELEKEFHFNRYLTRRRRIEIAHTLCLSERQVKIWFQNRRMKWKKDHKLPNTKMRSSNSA
VAX1 (Homo sapiens, UniProt Q5SQQ9 86-172), sequence (Q5SQQ9 86-172): as the sequence (Q5SQQ9 86-172 T142I) above, with I57T counted along it

Regarding AAGTAATT, the binding signal with ALX4 [1] is 13 upbm affinity estimate (log intensity, higher = more binding, comparable within an allelic series); in the assay with ALX4 [2], 12 upbm affinity estimate (log intensity, higher = more binding, comparable within an allelic series); in the assay with HOXA4, 12 upbm affinity estimate (log intensity, higher = more binding, comparable within an allelic series); with ALX3 [3], 8.65 upbm affinity estimate (log intensity, higher = more binding, comparable within an allelic series).

CGTGGAGC: the binding signal is 8.15 upbm affinity estimate (log intensity, higher = more binding, comparable within an allelic series) with ALX4 [1]; 8.37 upbm affinity estimate (log intensity, higher = more binding, comparable within an allelic series) with ALX4 [2]; 9.58 upbm affinity estimate (log intensity, higher = more binding, comparable within an allelic series) in the assay with MSX2 [4]; 9.61 upbm affinity estimate (log intensity, higher = more binding, comparable within an allelic series) with MSX2 [5]; 9.61 upbm affinity estimate (log intensity, higher = more binding, comparable within an allelic series) in the assay with MSX2 [6].

As for GACCGTCC, the binding signal with ALX4 [1] is 8.08 upbm affinity estimate (log intensity, higher = more binding, comparable within an allelic series); with ALX4 [2], 8.15 upbm affinity estimate (log intensity, higher = more binding, comparable within an allelic series); in the assay with ALX1 [7], 6.23 upbm affinity estimate (log intensity, higher = more binding, comparable within an allelic series); with PITX2, 8.03 upbm affinity estimate (log intensity, higher = more binding, comparable within an allelic series); with ALX1 [8], 6.38 upbm affinity estimate (log intensity, higher = more binding, comparable within an allelic series); with ALX1 [9], 6.51 upbm affinity estimate (log intensity, higher = more binding, comparable within an allelic series).

In the case of CGGATGTC, the binding signal in the assay with ALX4 [1] was 8.26 upbm affinity estimate (log intensity, higher = more binding, comparable within an allelic series); in the assay with ALX4 [2], 8.17 upbm affinity estimate (log intensity, higher = more binding, comparable within an allelic series).

As to CGGGCCTC, the binding signal in the assay with ALX4 [1] was 8.16 upbm affinity estimate (log intensity, higher = more binding, comparable within an allelic series); in the assay with ALX4 [2], 8.25 upbm affinity estimate (log intensity, higher = more binding, comparable within an allelic series); with PROP1 [10] it was 6.76 upbm affinity estimate (log intensity, higher = more binding, comparable within an allelic series); in the assay with PROP1 [11], 6.84 upbm affinity estimate (log intensity, higher = more binding, comparable within an allelic series); with PROP1 [12], 6.55 upbm affinity estimate (log intensity, higher = more binding, comparable within an allelic series).

Take CCTGCGAG: the binding signal in the assay with ALX4 [1] was 7.97 upbm affinity estimate (log intensity, higher = more binding, comparable within an allelic series); in the assay with ALX4 [2], 7.97 upbm affinity estimate (log intensity, higher = more binding, comparable within an allelic series); in the assay with MSX2 [4], 9.6 upbm affinity estimate (log intensity, higher = more binding, comparable within an allelic series); in the assay with MSX2 [5], 9.6 upbm affinity estimate (log intensity, higher = more binding, comparable within an allelic series); with MSX2 [6] it was 9.61 upbm affinity estimate (log intensity, higher = more binding, comparable within an allelic series).

As to CCGTCTAG, the binding signal with ALX4 [1] is 7.85 upbm affinity estimate (log intensity, higher = more binding, comparable within an allelic series); in the assay with ALX4 [2], 8.02 upbm affinity estimate (log intensity, higher = more binding, comparable within an allelic series); with MSX2 [4] it was 9.52 upbm affinity estimate (log intensity, higher = more binding, comparable within an allelic series); with MSX2 [5], 9.39 upbm affinity estimate (log intensity, higher = more binding, comparable within an allelic series); with VAX1 [13], 6.91 upbm affinity estimate (log intensity, higher = more binding, comparable within an allelic series); with MSX2 [6], 9.55 upbm affinity estimate (log intensity, higher = more binding, comparable within an allelic series). Moreover, the binding signal in the assay with VAX1 [14] is 7.09 upbm affinity estimate (log intensity, higher = more binding, comparable within an allelic series); in the assay with VAX1 [15], 7.03 upbm affinity estimate (log intensity, higher = more binding, comparable within an allelic series).

Turning to GAAGGACC, the binding signal with PAX4 [16] was 9.27 upbm affinity estimate (log intensity, higher = more binding, comparable within an allelic series); with PAX4 [17] it was 9.3 upbm affinity estimate (log intensity, higher = more binding, comparable within an allelic series); in the assay with ALX3 [18], 7.9 upbm affinity estimate (log intensity, higher = more binding, comparable within an allelic series); with PAX4 [19], 9.41 upbm affinity estimate (log intensity, higher = more binding, comparable within an allelic series); with PAX4 [20], 9.34 upbm affinity estimate (log intensity, higher = more binding, comparable within an allelic series); with ALX3 [21], 7.9 upbm affinity estimate (log intensity, higher = more binding, comparable within an allelic series). Besides, the binding signal with PAX4 [22] was 9.33 upbm affinity estimate (log intensity, higher = more binding, comparable within an allelic series); with ALX3 [23], 7.8 upbm affinity estimate (log intensity, higher = more binding, comparable within an allelic series); with ALX3 [24], 7.85 upbm affinity estimate (log intensity, higher = more binding, comparable within an allelic series); with PAX4 [25] it was 9.46 upbm affinity estimate (log intensity, higher = more binding, comparable within an allelic series); in the assay with ALX3 [3], 7.83 upbm affinity estimate (log intensity, higher = more binding, comparable within an allelic series).

GAGCAGGC: the binding signal with PAX4 [16] was 9.17 upbm affinity estimate (log intensity, higher = more binding, comparable within an allelic series); with PAX4 [17] it was 9.18 upbm affinity estimate (log intensity, higher = more binding, comparable within an allelic series); in the assay with HOXA2 [26] it was 7.17 upbm affinity estimate (log intensity, higher = more binding, comparable within an allelic series); with PAX4 [19] it was 9.24 upbm affinity estimate (log intensity, higher = more binding, comparable within an allelic series); with HOXA2 [27], 10.1 upbm affinity estimate (log intensity, higher = more binding, comparable within an allelic series); with PAX4 [20], 9.28 upbm affinity estimate (log intensity, higher = more binding, comparable within an allelic series). Further, the binding signal with PAX4 [22] was 9.26 upbm affinity estimate (log intensity, higher = more binding, comparable within an allelic series); with PAX4 [25], 9.32 upbm affinity estimate (log intensity, higher = more binding, comparable within an allelic series); with HOXA2 [28], 10.5 upbm affinity estimate (log intensity, higher = more binding, comparable within an allelic series); in the assay with HOXA2 [29] it was 7.04 upbm affinity estimate (log intensity, higher = more binding, comparable within an allelic series).

As for CGTCCCCC, the binding signal was 9.1 upbm affinity estimate (log intensity, higher = more binding, comparable within an allelic series) in the assay with PAX4 [16]; 9.14 upbm affinity estimate (log intensity, higher = more binding, comparable within an allelic series) with PAX4 [17]; 9.4 upbm affinity estimate (log intensity, higher = more binding, comparable within an allelic series) with NKX2-6 [30]; 9.11 upbm affinity estimate (log intensity, higher = more binding, comparable within an allelic series) with PAX4 [19]; 9.08 upbm affinity estimate (log intensity, higher = more binding, comparable within an allelic series) in the assay with PAX4 [20]; 9.19 upbm affinity estimate (log intensity, higher = more binding, comparable within an allelic series) in the assay with PAX4 [22]. Moreover, the binding signal was 9.03 upbm affinity estimate (log intensity, higher = more binding, comparable within an allelic series) in the assay with NKX2-6 [31] and 9.21 upbm affinity estimate (log intensity, higher = more binding, comparable within an allelic series) with PAX4 [25].
